Assay [1] is described as follows: ATG_GRE_CIS: Attagene CIS-FACTORIAL HepG2 Assay for human Glucocorticoid Response Elements (GRE) (AID 2282947). The settings on record: HepG2 GRE cis-reporter, Attagene multiplex mRNA; actives raise or lower the signal. In outline:
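Transiently transfected HepG2 cells carrying GRE cis-reporter units (endogenous TF activity) dosed 24 h; reporter mRNA quantified by RT-PCR, 6-FAM labelling, HpaI digestion and capillary electrophoresis. Bidirectional fit versus DMSO baseline.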

A short description of assay [2]: ATG_ISRE_CIS: Attagene CIS-FACTORIAL HepG2 Assay for human Interferon Regulatory Factor 1 (IRF1) binding to an Interferon-Stimulated Response Element (ISRE) (AID 2282948). The settings on record: HepG2 ISRE cis-reporter (Attagene), mRNA transcription readout; actives raise or lower the signal. In outline: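 Transiently transfected HepG2 cells carrying cis-element reporter units, dosed 24 hours. Reporter mRNA quantified by RT-PCR, fluorescent primer extension, HpaI digestion and capillary electrophoresis. Bidirectional fitting relative to DMSO.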

The nature of assay [3]: ATG_M_32_CIS: Attagene CIS-FACTORIAL HepG2 Assay for M32 Transcription Factor (Internal Marker) (AID 2282949).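 Also: background control marker of the multiplexed CIS panel rather than a real target.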 Particulars: HepG2 Attagene cis-factorial M32 reporter, mRNA; actives raise or lower the signal. In outline: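 Fluorescent capillary electrophoresis peaks of HpaI-digested, FAM-labelled RT-PCR reporter products give the signal. Source: transiently transfected human liver HepG2 cells, 24 h after chemical dosing; bidirectional fitting against DMSO.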

A short description of assay [4]: ATG_M_06_CIS: Attagene CIS-FACTORIAL HepG2 Assay for M06 Transcription Factor (Internal Marker) (AID 2282950). Particulars: HepG2 Attagene CIS-FACTORIAL M06 internal marker reporter; actives raise or lower the signal. In outline: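 Internal background marker within multiplexed cis-reporter HepG2 system. Cells transiently transfected, dosed 24 h; reporter mRNA measured by RT-PCR, HpaI digestion and capillary electrophoresis. Bidirectional fit relative to DMSO.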

Assay [5] has as its target Hypoxia-inducible factor 1-alpha (Homo sapiens) (UniProt Q16665). The experiment in a line: ATG_HIF1a_CIS: Attagene CIS-FACTORIAL HepG2 Assay for human Hypoxia Inducible Factor 1 (HIF1A) (AID 2282951). The settings on record: HepG2 Attagene cis-factorial HIF1a reporter transcription; actives raise or lower the signal. In outline: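 Cis-element reporter constructs were transiently transfected into HepG2 cells, which were treated for 24 h; reporter RNA was reverse-transcribed, amplified, labelled and resolved by capillary electrophoresis.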

Assay [6] deals with Hepatocyte nuclear factor 6 (Homo sapiens) (UniProt Q9UBC0). The experiment in a line: ATG_HNF6_CIS: Attagene CIS-FACTORIAL HepG2 Assay for human Hepatocyte Nuclear Factor 6 (HNF6) (AID 2282952). The settings on record: HepG2 Attagene cis-factorial HNF6 reporter transcription; actives raise or lower the signal. In outline: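 Reporter mRNA induction or loss in HepG2 after 24 h exposure; transient cis-MRTU transfection; fragments quantified by capillary electrophoresis; bidirectional analysis, DMSO as negative control.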

Assay [7] addresses Heat shock factor protein 1 (Homo sapiens) (UniProt Q00613). Put plainly: ATG_HSE_CIS: Attagene CIS-FACTORIAL HepG2 Assay for human Heat Shock Transcription Factor 1 (HSE) (AID 2282953). The settings on record: HepG2 HSE cis-reporter, Attagene RNA transcription; actives raise or lower the signal. In outline: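 HepG2 cells transfected with cis-promoter reporter units sensing endogenous transcription factor activity; reporter mRNA quantified 24 h post-dose by RT-PCR and capillary electrophoresis of 6-FAM-labelled products. Bidirectional fitting against DMSO.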

Assay [8] is described as follows: ATG_MRE_CIS: Attagene CIS-FACTORIAL HepG2 Assay for human Metal Responsive Element (MRE) (AID 2282954). Particulars: HepG2 MRE cis-reporter transcription, Attagene multiplex; actives raise or lower the signal. In outline: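 HepG2 cells transiently transfected with cis-element-driven reporter units; mRNA measured 24 h after dosing. Reporter transcripts quantified by RT-PCR, FAM labelling, HpaI digestion and capillary electrophoresis; bidirectional fit versus DMSO.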

Assay [9] is described as follows: ATG_PBREM_CIS: Attagene CIS-FACTORIAL HepG2 Assay for human Phenobarbital-responsive Enhancer Module (PBREM) (AID 2282955). The settings on record: HepG2 PBREM cis-reporter, Attagene multiplexed transcription; actives raise or lower the signal. In outline: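 Multiplexed cis-reporter readout in human hepatoma HepG2 cells; PBREM-regulated transcript quantified after 24 h exposure by fluorescent RT-PCR fragment analysis. Signal changes up or down fitted relative to DMSO.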

The target of assay [10] is Paired box protein Pax-6 (Homo sapiens) (UniProt P26367). Put plainly: ATG_Pax6_CIS: Attagene CIS-FACTORIAL HepG2 Assay for human Paired Box 6 (PAX6) (AID 2282956). Particulars: HepG2 CIS-FACTORIAL PAX6 reporter transcription, RNA readout; actives raise or lower the signal. In outline: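 HepG2 cells transiently transfected with cis-promoter-driven multiplexed reporter units sensing endogenous transcription factor activity; 24 h chemical exposure. Reporter mRNA quantified by RT-PCR, 6-FAM labelling, HpaI digestion and capillary electrophoresis; bidirectional fit versus DMSO baseline.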

Assay [11] is described as follows: ATG_PXRE_CIS: Attagene CIS-FACTORIAL HepG2 Assay for human Pregnane X Receptor Element (PXRE) (AID 2282957). Particulars: HepG2 Attagene CIS-FACTORIAL PXRE reporter, mRNA; actives raise or lower the signal. In outline: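 Transiently transfected HepG2 cells were dosed and incubated for 24 h. RNA was then isolated, DNase-treated, reverse-transcribed and reporter sequences amplified. Labeled, HpaI-digested fragments were quantified by capillary electrophoresis against DMSO.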

A short description of assay [12]: ATG_PPRE_CIS: Attagene CIS-FACTORIAL HepG2 Assay for human Peroxisome Proliferator-activated Response Element (PPRE) (AID 2282958). Particulars: HepG2 PPRE cis-element reporter, Attagene transcription factor profiling; actives raise or lower the signal. In outline: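 DMSO served as negative control and baseline for bidirectional curve fitting. Signal came from PPRE-regulated reporter mRNA in HepG2 cells, measured 24 h post-dosing by RT-PCR, 6-FAM primer extension and capillary electrophoresis.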

The nature of assay [13]: ATG_RORE_CIS: Attagene CIS-FACTORIAL HepG2 Assay for human RAR-related Orphan Receptor Element (RORE) (AID 2282959). The settings on record: HepG2 Attagene cis-factorial RORE reporter, mRNA; actives raise or lower the signal. In outline: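 Transfect HepG2 with MRTUs; treat 24 h; extract RNA; RT with oligo(dT); PCR with reporter-specific primers; 6-FAM primer extension; HpaI digest 2 h at 37 C; capillary electrophoresis. Fit vs DMSO, bidirectional.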

Assay [14] is described as follows: ATG_Sox_CIS: Attagene CIS-FACTORIAL HepG2 Assay for human SRY-box transcription factor (SOX) (AID 2282960). The settings on record: HepG2 Attagene cis-factorial SOX reporter, mRNA; actives raise or lower the signal. In outline:
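Fluorescence-labelled cDNA fragments from reporter transcripts, sized by CE, give the signal. Cells: HepG2, transiently transfected with cis-regulated reporter units. Exposure 24 h; DMSO negative control; bidirectional curve fitting.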

Assay [15] deals with Transcription factor Sp1 (Homo sapiens) (UniProt P08047). The experiment in a line: ATG_Sp1_CIS: Attagene CIS-FACTORIAL HepG2 Assay for human Specificity Protein 1 (Sp1) (AID 2282961). The settings on record: HepG2 Sp1 cis-reporter transcription, actives raise or lower the signal. In outline:
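Chemicals are dosed onto HepG2 cells transfected with multiple cis-promoter reporter constructs, and after 24 h reporter RNA is reverse-transcribed, PCR-amplified and resolved by capillary electrophoresis for fluorescence quantitation; activity is scored up or down against DMSO.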

Assay [16] is described as follows: ATG_SREBP_CIS: Attagene CIS-FACTORIAL HepG2 Assay for human Sterol Regulatory Element Binding (SREBP) (AID 2282962). The settings on record: HepG2 Attagene cis-factorial SREBP reporter, mRNA; actives raise or lower the signal. In outline: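 HepG2 cells transiently transfected with multiplexed cis-promoter reporter units sensing endogenous transcription factors; reporter mRNA measured 24 h after dosing by RT-PCR, 6-FAM labeling, HpaI digestion and capillary electrophoresis. Bidirectional fit versus DMSO.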

Assay [17] has as its target Signal transducer and activator of transcription 3 (Homo sapiens) (UniProt P40763). The experiment in a line: ATG_STAT3_CIS: Attagene CIS-FACTORIAL HepG2 Assay for human Signal Transducer and Activator of Transcription 3 (STAT3) (AID 2282963). The settings on record: HepG2, Attagene cis-factorial STAT3 reporter transcription; actives raise or lower the signal. In outline: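 HepG2 cells transiently transfected with multiple cis-element-driven reporter units report endogenous transcription factor activity. After 24 h compound exposure, reporter mRNA is measured by RT-PCR, 6-FAM labelling, HpaI digestion and capillary electrophoresis. Fitted bidirectionally versus DMSO.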

Assay [18] can be described thus: ATG_TA_CIS: Attagene CIS-FACTORIAL HepG2 Assay for human TA Basal Promoter (AID 2282964). The settings on record: HepG2 Attagene CIS-factorial TA basal promoter reporter; actives raise or lower the signal. In outline:
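HepG2 cells transiently transfected with multiple reporter units under cis promoter elements, reporting endogenous transcription factor activity; this endpoint tracks the TA basal promoter as background control. Reporter mRNA after 24 h dosing measured by RT-PCR/capillary electrophoresis; bidirectional fits versus DMSO.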

Assay [19] in a line: ATG_TCF_b_cat_CIS: Attagene CIS-FACTORIAL HepG2 Assay for human T-Cell-Factor with beta-catenin (TCF/b-cat) (AID 2282965). The settings on record: HepG2 TCF/beta-catenin cis-reporter transcription, actives raise or lower the signal. In outline: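 HepG2 cells transiently transfected with cis-promoter-driven multiplexed reporter units; reporter mRNA measured 24 h after dosing by RT-PCR, FAM labelling, HpaI digestion and capillary electrophoresis. Bidirectional fitting relative to DMSO baseline.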

Assay [20] in a line: ATG_TAL_CIS: Attagene CIS-FACTORIAL HepG2 Assay for human TAL Basal Promoter (AID 2282966).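 Also: background control endpoint measuring basal TAL promoter reporter mRNA not a specific factor.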 The settings on record: HepG2 Attagene cis-factorial TAL promoter reporter; actives raise or lower the signal. In outline: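 Readout: reporter mRNA, fluorescence by CE. System: HepG2, transient multi-reporter transfection, endogenous TF activity. Exposure: 24 h. Analysis: bidirectional, DMSO-normalized; background control.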

Active and inactive are the calls of the source. The calls were made as follows: active = hit-call score of the fitted dose curve at least 0.9, where 1 is the maximum; inactive = score below 0.9.

Chain of Heat shock factor protein 1 (Homo sapiens) (Q00613 whole entry, looked up): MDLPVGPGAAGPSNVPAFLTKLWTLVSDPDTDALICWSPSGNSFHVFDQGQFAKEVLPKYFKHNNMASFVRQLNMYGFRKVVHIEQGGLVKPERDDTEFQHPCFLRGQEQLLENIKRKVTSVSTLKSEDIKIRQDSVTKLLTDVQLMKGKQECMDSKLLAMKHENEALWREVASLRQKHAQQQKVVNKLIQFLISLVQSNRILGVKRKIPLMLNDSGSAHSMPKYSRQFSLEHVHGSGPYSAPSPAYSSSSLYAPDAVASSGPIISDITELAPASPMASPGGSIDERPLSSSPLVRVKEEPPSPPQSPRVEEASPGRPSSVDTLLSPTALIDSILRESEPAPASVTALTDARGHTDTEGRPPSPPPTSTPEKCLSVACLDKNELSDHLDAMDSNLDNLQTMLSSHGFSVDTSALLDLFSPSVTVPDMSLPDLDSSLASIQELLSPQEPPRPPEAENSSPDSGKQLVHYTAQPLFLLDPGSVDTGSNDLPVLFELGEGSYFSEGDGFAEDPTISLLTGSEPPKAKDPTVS
Chain of Hypoxia-inducible factor 1-alpha (Homo sapiens) (Q16665 whole entry, looked up): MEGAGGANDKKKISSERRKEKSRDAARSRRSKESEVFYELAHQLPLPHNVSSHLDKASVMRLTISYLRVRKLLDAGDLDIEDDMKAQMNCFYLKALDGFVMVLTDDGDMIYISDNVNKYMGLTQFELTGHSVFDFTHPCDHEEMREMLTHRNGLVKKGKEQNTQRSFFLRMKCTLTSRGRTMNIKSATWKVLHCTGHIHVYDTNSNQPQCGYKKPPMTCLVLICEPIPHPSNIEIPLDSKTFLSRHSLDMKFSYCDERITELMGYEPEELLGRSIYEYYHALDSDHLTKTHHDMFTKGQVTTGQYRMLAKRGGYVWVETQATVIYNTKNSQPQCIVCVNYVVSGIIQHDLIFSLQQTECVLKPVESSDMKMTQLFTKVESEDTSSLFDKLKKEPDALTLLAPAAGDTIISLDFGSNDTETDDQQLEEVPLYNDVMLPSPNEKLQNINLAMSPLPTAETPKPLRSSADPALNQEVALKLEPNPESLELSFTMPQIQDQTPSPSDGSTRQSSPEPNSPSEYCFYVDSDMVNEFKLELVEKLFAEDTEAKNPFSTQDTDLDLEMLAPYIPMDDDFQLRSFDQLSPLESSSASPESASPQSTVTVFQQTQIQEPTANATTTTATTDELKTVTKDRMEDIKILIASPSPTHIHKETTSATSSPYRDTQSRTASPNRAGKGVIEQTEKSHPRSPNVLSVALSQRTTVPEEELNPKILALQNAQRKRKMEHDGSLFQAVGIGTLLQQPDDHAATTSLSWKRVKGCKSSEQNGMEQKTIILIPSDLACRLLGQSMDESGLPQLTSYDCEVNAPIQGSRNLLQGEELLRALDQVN
Chain of Paired box protein Pax-6 (Homo sapiens) (P26367 whole entry, looked up): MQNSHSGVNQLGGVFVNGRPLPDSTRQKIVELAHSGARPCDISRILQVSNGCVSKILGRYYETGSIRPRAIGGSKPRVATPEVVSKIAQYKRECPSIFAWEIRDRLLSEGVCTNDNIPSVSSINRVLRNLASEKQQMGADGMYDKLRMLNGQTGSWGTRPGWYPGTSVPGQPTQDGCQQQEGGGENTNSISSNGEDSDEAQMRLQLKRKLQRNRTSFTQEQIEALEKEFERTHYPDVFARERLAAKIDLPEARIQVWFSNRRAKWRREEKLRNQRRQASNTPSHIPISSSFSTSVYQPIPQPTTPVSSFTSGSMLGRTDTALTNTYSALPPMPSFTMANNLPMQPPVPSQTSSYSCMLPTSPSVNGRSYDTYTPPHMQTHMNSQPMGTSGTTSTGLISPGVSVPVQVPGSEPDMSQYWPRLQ
Chain of Hepatocyte nuclear factor 6 (Homo sapiens) (Q9UBC0 whole entry, looked up, the tested form may be a part): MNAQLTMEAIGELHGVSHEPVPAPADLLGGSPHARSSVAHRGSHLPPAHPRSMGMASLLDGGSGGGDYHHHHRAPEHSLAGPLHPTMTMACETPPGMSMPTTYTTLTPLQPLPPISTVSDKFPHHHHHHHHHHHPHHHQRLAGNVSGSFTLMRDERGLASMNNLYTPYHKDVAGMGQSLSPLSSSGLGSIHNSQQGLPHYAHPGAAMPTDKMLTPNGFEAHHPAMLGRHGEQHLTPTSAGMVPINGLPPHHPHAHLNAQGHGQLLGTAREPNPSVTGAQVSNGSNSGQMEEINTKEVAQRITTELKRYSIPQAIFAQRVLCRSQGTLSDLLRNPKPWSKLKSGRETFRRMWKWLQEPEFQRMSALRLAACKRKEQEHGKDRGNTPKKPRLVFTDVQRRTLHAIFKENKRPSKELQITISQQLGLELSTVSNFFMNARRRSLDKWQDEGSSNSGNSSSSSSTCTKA
Chain of Transcription factor Sp1 (Homo sapiens) (P08047 whole entry, looked up): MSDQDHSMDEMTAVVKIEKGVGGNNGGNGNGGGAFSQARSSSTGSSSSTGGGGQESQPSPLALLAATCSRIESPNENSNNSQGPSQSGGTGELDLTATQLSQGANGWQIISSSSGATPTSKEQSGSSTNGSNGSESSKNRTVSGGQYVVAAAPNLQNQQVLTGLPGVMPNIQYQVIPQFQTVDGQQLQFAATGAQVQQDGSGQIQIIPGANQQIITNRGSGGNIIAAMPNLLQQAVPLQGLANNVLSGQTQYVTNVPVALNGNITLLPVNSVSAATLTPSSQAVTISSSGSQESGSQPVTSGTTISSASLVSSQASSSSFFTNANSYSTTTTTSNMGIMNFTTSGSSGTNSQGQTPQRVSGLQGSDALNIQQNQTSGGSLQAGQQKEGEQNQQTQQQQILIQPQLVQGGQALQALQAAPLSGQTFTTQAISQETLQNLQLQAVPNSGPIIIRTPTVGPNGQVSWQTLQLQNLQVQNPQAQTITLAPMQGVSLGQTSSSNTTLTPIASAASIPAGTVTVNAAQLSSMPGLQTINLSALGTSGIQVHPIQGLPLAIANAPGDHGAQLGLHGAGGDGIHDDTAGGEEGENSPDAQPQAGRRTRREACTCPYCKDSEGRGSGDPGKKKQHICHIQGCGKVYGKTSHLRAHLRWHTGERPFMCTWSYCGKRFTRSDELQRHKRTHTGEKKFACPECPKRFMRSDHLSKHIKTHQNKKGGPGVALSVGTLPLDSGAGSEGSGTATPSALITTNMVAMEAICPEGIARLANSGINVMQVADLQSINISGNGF
Chain of Signal transducer and activator of transcription 3 (Homo sapiens) (P40763 whole entry, looked up): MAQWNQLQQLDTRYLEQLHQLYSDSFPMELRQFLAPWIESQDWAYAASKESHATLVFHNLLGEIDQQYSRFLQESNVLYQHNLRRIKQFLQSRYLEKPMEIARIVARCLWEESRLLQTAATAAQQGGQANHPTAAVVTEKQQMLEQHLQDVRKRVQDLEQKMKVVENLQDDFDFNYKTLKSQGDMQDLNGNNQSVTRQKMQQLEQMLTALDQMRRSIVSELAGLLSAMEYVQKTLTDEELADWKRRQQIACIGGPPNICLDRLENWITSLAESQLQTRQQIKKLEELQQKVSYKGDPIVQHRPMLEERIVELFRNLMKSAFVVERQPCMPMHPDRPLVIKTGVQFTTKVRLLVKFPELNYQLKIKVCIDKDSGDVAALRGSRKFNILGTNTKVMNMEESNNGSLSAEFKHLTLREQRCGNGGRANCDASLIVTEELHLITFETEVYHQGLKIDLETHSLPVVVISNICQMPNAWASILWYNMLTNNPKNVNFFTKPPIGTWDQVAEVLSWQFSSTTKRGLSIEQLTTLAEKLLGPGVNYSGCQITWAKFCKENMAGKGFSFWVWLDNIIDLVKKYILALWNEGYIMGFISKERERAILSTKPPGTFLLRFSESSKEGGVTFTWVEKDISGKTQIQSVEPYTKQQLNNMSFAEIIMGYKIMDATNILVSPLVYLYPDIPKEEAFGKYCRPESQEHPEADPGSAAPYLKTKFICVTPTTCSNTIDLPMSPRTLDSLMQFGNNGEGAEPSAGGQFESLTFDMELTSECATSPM

Consider `FC(F)(F)C(F)(F)C(F)(F)C(F)(F)C(F)(F)C(F)(F)I`, for which the outcome in [1], in [2], in assay [3], in assay [4], in assay [5] and in assay [6] was inactive. For the same compound, the compound was called inactive in assay [7], in assay [8], in assay [9], in assay [10], in assay [11] and in [12]. For the same compound, the compound was called inactive in assay [13], in assay [14], in assay [15], in [16], in assay [17] and in [18]. Also, the outcome in [19] and in assay [20] was inactive.

`O=S1(=O)CCCO1`: the result in [1], in [2], in assay [3], in assay [4], in [5] and in assay [6] was inactive. The compound was classed as inactive in [7], in assay [8], in assay [9], in assay [11], in [12] and in assay [13]. The result in assay [14], in assay [15], in [16], in assay [17], in assay [19] and in [20] was inactive.

For `NC(=O)N(O)[C@@H]1COc2cc(OCc3ccccc3)ccc21`, the compound was classed as inactive in assay [1], in [2], in [3], in assay [4], in assay [5] and in assay [6]. Moreover, the compound was classed as inactive in assay [8], in [9], in assay [10], in [11], in [12] and in [13]. Also, the compound was called inactive in assay [14], in assay [15], in [16], in assay [17], in assay [19] and in assay [20].

In general, AC50 refers to the concentration at which the activity in the assay is half-maximal. Consider `CC[C@H](C)C(=O)O[C@H]1C[C@H](O)C=C2C=C[C@H](C)[C@H](CC[C@@H](O)C[C@@H](O)CC(=O)O)[C@H]21`, for which the result in [1], in assay [2], in [3], in assay [4], in assay [5] and in assay [6] was inactive. For the same compound, the call in assay [7], in [8], in assay [12], in assay [13], in assay [14] and in assay [15] was inactive. Moreover, the compound was called inactive in assay [16], in [17], in assay [19] and in assay [20]. Moreover, in assay [11], the AC50 is 48.1 µM (active).

With `O=S(=O)(O)c1ccc(N=Nc2c(O)ccc3cc(S(=O)(=O)O)ccc23)cc1`, the call in assay [1], in [2], in assay [3], in assay [4], in assay [5] and in assay [6] was inactive. The compound was classed as inactive in [7], in assay [8], in assay [9], in assay [10], in assay [11] and in [13]. Also, the compound was called inactive in assay [14], in assay [15], in assay [16], in assay [17], in [19] and in assay [20].

On to `COc1cc(C(C)C)c2c(c1)S(=O)(=O)N(COc1cc(=O)n3cccc(OCCN4CCCCC4)c3n1)C2=O`, for which the concentration at half-maximal activity (AC50) in assay [1] is 4.22 µM (active); in assay [2], 5.08 µM (active); in assay [4] it was 12.3 µM (active); in assay [5] it was 5.04 µM (active); in assay [6] it was 13.9 µM (active); in [7], 2.75 µM (active). Further, the AC50 in assay [8] was 9.28 µM (active); in [10], 8.11 µM (active); in assay [11], 3.27 µM (active); in assay [13], 8.25 µM (active); in assay [14], 4.26 µM (active); in assay [15], 3.94 µM (active). Also, the half-maximal activity concentration (AC50) was 3.78 µM (active) in assay [16] and 4.04 µM (active) in assay [19]. Besides, the call in [3], in assay [9], in assay [17], in [18] and in assay [20] was inactive.

Values taken from PubChem BioAssay (EPA / NIEHS).
